Screening data (PubChem BioAssay)
Only some compounds are listed: those with a hit (about 0.43% of all), similar ones and a draw of the others.
GAA inhib: alpha-glucosidase (human) inhibition. purified human GAA, 4-MU-alpha-glucoside fluorescence. Potency, µM (titrated, usually from 76.9 µM), most hits filed as inhibitors. actives 0.005% (n = 200,000). AID 1466
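Activity normalized between no-enzyme (basal) and enzyme-only wells. Conditions: 4 nM human enzyme, 400 uM fluorogenic substrate, citrate/phosphate pH 5.0 with Tween-20, 20 min room temperature, compounds up to 77 uM.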
GAA glycogen mod: GAA glycogen-cleavage inhibition or activation. recombinant GAA, glycogen substrate, Amplex Red glucose oxidase fluorescence. P10253. actives 0.38% (n = 300,000). Potency, µM (titrated, usually from 76.4 µM), hits mostly inhibitors;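 further: the screen sought inhibitors and activators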
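Recombinant enzyme (4 nM final) with compounds titrated up to 77 uM and bovine liver glycogen (30 ug) in citrate pH 5.0, 0.01% Tween-20, 37 C 40 min. Released glucose detected by Amplex Red/glucose oxidase (Ex 573/Em 610); AC50 from Hill fits.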
GLA spleen mod: inhibits or activates alpha-galactosidase in human spleen homogenate | P06280 | human spleen homogenate, 4MU-alpha-Gal fluorescence, 40 min | Potency, µM (doses to about 80 µM), hits mostly inhibitors | actives 0.008% (n = 240,000)
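qHTS titration in buffer at pH 5.0. Alpha-galactosidase activity in spleen homogenate was measured via 4-methylumbelliferone release from 1 mM fluorogenic substrate after 40 min at 37C and a pH 10 stop. AC50 came from Hill fits of control-normalized data.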
N370S GC mod: inhibits or activates N370S mutant glucocerebrosidase. P04062. N370S GC spleen homogenate, 4MU-glucoside fluorescence. Potency, µM (highest dose often 59.4 µM), actives largely listed as inhibitors. actives 0.092% (n = 330,000). AID 2101
GLA inh pH 4.5: inhibitors of human alpha-galactosidase A at pH 4.5. 230,000 tested, under 10 active. P06280. purified enzyme, 4-MU-alpha-Gal fluorescence, pH 4.5. AID 1467. activity change, negative = inhibition, % at 105 µM
Target sequence (P06280 whole entry, looked up): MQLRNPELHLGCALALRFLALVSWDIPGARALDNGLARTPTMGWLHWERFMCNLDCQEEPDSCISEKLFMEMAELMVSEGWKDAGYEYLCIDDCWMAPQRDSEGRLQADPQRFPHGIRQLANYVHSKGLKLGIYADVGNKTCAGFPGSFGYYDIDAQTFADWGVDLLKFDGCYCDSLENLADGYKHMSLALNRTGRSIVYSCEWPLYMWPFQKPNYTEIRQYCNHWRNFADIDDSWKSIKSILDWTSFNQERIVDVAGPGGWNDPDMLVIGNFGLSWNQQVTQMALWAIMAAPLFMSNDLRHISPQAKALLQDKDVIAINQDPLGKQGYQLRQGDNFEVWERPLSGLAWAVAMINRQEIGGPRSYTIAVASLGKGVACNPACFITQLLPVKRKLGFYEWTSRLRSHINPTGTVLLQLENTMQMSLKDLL
aGlu spleen mod: inhibits or activates alpha-glucosidase in human spleen homogenate; actives 0.006% (n = 240,000); human spleen homogenate, 4-MU-alpha-glucoside fluorescence; P10253; Potency, µM (doses to about 79.9 µM), actives largely listed as inhibitors
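Compounds were titrated against alpha-glucosidase in spleen homogenate at pH 5.0, with 1 mM 4-methylumbelliferyl substrate for 40 min at 37 C. Reactions were quenched with pH 10 NaOH/glycine and fluorescence measured.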
Large screens that a line does not name were inactive. The call rests on the fitted dose curve; in most records, active means well fitted curve in the direction sought with a large enough effect; inconclusive means small, poorly fitted or top-dose-only effect, or another doubt; inactive means no such curve, though single readings can be large; an effect the other way counts as inactive or inconclusive.

Brc1ccc(-c2nc3ncccn3c2Nc2ccc3c(c2)OCCO3)o1	GAA glycogen mod 22µM
COC(=O)c1cc(NS(=O)(=O)c2cccc(Cl)c2)ccc1N1CCOCC1	none (no result: GAA inhib)
Brc1ccc(C2C3=C(Nc4ncnn42)c2ccccc2OC3c2ccncc2)cc1 (configuration not stated)	N370S GC mod 14µM
CN(C)/N=C/c1c(O)ccc2ccccc12	GAA glycogen mod 14µM
Cc1ccc(NC(=S)NNC(=O)c2nn(C)cc2Cl)cc1	GAA glycogen mod 14µM
COc1ccc(C(=O)N2CCC[C@@]3(CCN(C(=O)Nc4cccc(C#N)c4)C3)C2)cc1	none (no result: GAA inhib, GAA glycogen mod, GLA inh pH 4.5)
O=C(c1cccc2ccccc12)N1CCCCC1	none (no result: GAA inhib, GLA spleen mod, GLA inh pH 4.5, aGlu spleen mod)
O=c1[nH]c2cc([N+](=O)[O-])c([N+](=O)[O-])cc2[nH]c1=O	N370S GC mod 8.9µM
Oc1ccc(-c2nc3ncccn3c2Nc2ccc3c(c2)OCCO3)cc1	GAA glycogen mod 25µM (no result: N370S GC mod)
Cn1c(-c2ccc3c(c2)OCO3)cnc1NCc1ccc(Cl)cc1	GAA glycogen mod inconclusive
COC(=O)c1cc(NCc2cccs2)ccc1N1CCOCC1	GAA glycogen mod inconclusive
COc1ccc(OC2C=CC(c3ccccc3)OC2CO)cc1 (configuration not stated)	none (no result: GAA inhib, GAA glycogen mod, GLA inh pH 4.5)
COc1ccc(C2C=C(c3ccc(Cl)cc3)Nc3nc(-c4ccc(Cl)cc4)nn32)cc1 (configuration not stated)	none (no result: GAA inhib, GLA spleen mod, N370S GC mod, GLA inh pH 4.5, aGlu spleen mod)
COc1ccc(CCNC(=O)CCCn2c(=O)c3ccccc3n(CC(=O)Nc3c(C)cc(C)cc3C)c2=O)cc1OC	none (no result: GAA inhib, GLA spleen mod, N370S GC mod, GLA inh pH 4.5, aGlu spleen mod)
C=CC[C@@H]1C=C[C@@H](O/N=C\C[C@@H]2C=C[C@H](OC(C)=O)[C@H](COC(C)=O)O2)[C@@H](CO)O1	none (no result: GAA inhib, GAA glycogen mod, GLA inh pH 4.5)
Oc1ccc(N2CCN(C(c3ccncc3)c3nnnn3C3CCCC3)CC2)cc1 (configuration not stated)	GAA glycogen mod 12µM
O=C(NNc1c2ccccc2nc2ccccc12)c1ccc(O)cc1	GAA glycogen mod 11µM
N#C/C(=C\c1ccc(-c2cc(Cl)ccc2Cl)o1)C(=O)Nc1ccccc1C(=O)O	none (no result: GAA inhib, GLA spleen mod, N370S GC mod, GLA inh pH 4.5, aGlu spleen mod)
COc1ccc(NC(=S)NNc2ccc([N+](=O)[O-])cc2S(=O)(=O)Nc2ccc(C)cc2C)cc1	GAA inhib inconclusive, GAA glycogen mod inconclusive, N370S GC mod 22µM
Cc1ccc(/C(O)=C/c2nc3cc(C)ccc3oc2=O)cc1	GAA glycogen mod 16µM (no result: GAA inhib)
COc1cc(-c2nnc(SCc3cc(=O)oc4cc(O)c(O)cc34)o2)cc(OC)c1OC	GAA glycogen mod 16µM
Cc1ccc(-c2nnc3c4ccccc4c(C)nn23)cc1S(=O)(=O)N1CCN(CCO)CC1	N370S GC mod 16µM
COc1ccc2c(c1)-c1c(sn(-c3ccc(OC)c(OC)c3)c1=S)C(C)(C)N2	GAA glycogen mod 22µM
COC(=O)C1=C(C(=O)OC)[C@@H]2Nc3ccccc3[C@@]23C[C@@H](C(=O)OC)N(S(=O)(=O)c2ccc(C(F)(F)F)cc2)C3=N1	none (no result: GAA inhib, GAA glycogen mod)
COc1ccc(NC(=O)c2cccnc2)cc1	none (no result: GAA inhib, GLA spleen mod, GLA inh pH 4.5, aGlu spleen mod)
NC(=NCCCCCCN=C(N)/N=C(\N)Nc1ccc(Cl)cc1)/N=C(\N)Nc1ccc(Cl)cc1	N370S GC mod 6.3µM (no result: GAA inhib)
Nc1nc(N2CCN(Cc3ccccc3)CC2)n[nH]1	GAA glycogen mod 5.6µM
Nc1ccccc1Nc1nc2ccccc2[nH]1	GAA glycogen mod 20µM (no result: GAA inhib, GLA spleen mod, GLA inh pH 4.5, aGlu spleen mod)
CN=c1scc(-c2ccco2)n1/N=C/c1ccc(O)c(O)c1	GAA glycogen mod 5.6µM
CCCc1cc(N2CCN(c3ccccc3F)CC2)n2cnnc2n1	none (no result: GAA inhib, GLA spleen mod, N370S GC mod, GLA inh pH 4.5, aGlu spleen mod)
O=C(O)c1ccccc1NC(=O)N1c2ccccc2Sc2ccccc21	GAA glycogen mod 18µM (no result: GAA inhib, GLA spleen mod, N370S GC mod, GLA inh pH 4.5, aGlu spleen mod)
Cc1ccc(NS(=O)(=O)c2cc([N+](=O)[O-])ccc2NNC(=S)Nc2cc(C)ccc2C)c(C)c1	N370S GC mod inconclusive
COCCN=c1scc(-c2ccco2)n1/N=C/c1ccc(O)c(O)c1O	none
Cc1ccc2oc(=O)c(/C=C(\O)c3ccccc3)nc2c1	GAA glycogen mod inconclusive
Cc1ccc2oc(=O)c(/C=C(\O)c3cccs3)nc2c1	GAA glycogen mod 13µM (no result: GAA inhib)
Clc1ccc(-c2nc3ncccn3c2Nc2ccc3c(c2)OCCO3)cc1	GAA glycogen mod inconclusive
Cc1cc(O)c(/C=N/Nc2ccccc2Cl)c(=O)o1	GAA glycogen mod 25µM
COc1ccc(C(=O)CCNc2ccc(F)cc2)cc1	none (no result: GAA inhib)
Cc1nc2c(-c3ccccc3)c(C)[nH]n2c(=O)c1Cc1ccc(Br)cc1	none (no result: GAA inhib, GLA spleen mod, N370S GC mod, GLA inh pH 4.5, aGlu spleen mod)
COc1ccc(C2/C=C\CN(C(=O)c3ccccc3)C(Cc3ccccc3)C(=O)N2Cc2ccc(F)cc2)cc1 (configuration not stated)	none (no result: GAA inhib, GAA glycogen mod, GLA inh pH 4.5)
Cc1ccc(-c2nc3ncccn3c2Nc2ccc3c(c2)OCCO3)cc1	GAA glycogen mod inconclusive
O=C(O)C[C@@H]1C(=O)O[C@@H]2C(COC(=O)c3cc(O)c(O)c(O)c3)O[C@@H](OC(=O)c3cc(O)c(O)c(O)c3)[C@@H](OC(=O)c3cc(O)c(O)c4c3[C@H]1[C@H](O)C(=O)O4)[C@H]2OC(=O)c1cc(O)c(O)c(O)c1 (some centres not stated)	GAA glycogen mod 1.6µM, aGlu spleen mod inconclusive (no result: GAA inhib)
COc1ccc2c(c1)C(=O)[C@@H](OC(=O)N[C@H](C)C1CCCCC1)[C@H](c1ccc(OC)c(Br)c1)O2	none (no result: GAA inhib, GAA glycogen mod)
O=C(NN=C1C2CC3CC(C2)CC1C3)c1cc(Cl)ccc1O	GAA glycogen mod 13µM
Cc1ccc(C(=O)Nc2nc3ccccc3n3nnnc23)cc1	none
CC(C)N=c1scc(-c2ccco2)n1/N=C/c1ccc(O)c(O)c1	GAA glycogen mod 7.1µM
Cc1ccc(N(Cc2cccs2)C(=O)C(C)Oc2ccc(Cl)c(C)c2)cc1 (configuration not stated)	none (no result: GAA inhib, GLA spleen mod, N370S GC mod, GLA inh pH 4.5, aGlu spleen mod)
